Values without a mark were called inactive. For part of these data: Entries with a potency or affinity are not part of this list. Active and inactive are the calls of the source. Unless noted, how the calls were made is not given here.
Legend:
[1] = antimalarial activity against Dd2 strain (AID 2302;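 active means growth inhibition above 50% at the single 2 µM test dose, taken to imply half-maximal potency below 2 µM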;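 further: 0% = DMSO untreated growth and 100% = chloroquine plus artemisinin killed control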); details: P. falciparum Dd2 in RBCs, LDH growth readout, 72 h; at 2 µM; hits give high values
[2] = human hepatoma cell viability loss – ATP luminescence, cytotoxicity control for P. falciparum antimalarial project, primary screen (AID 2303;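 active means inhibition above 50%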;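 further: 0% = DMSO wells and 100% = digitonin-killed cells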); details: HepG2 viability, 24-48 h, at 10 µM, hits give high values
[3] = target: L-lactate dehydrogenase (Plasmodium falciparum (isolate CDC / Honduras)) (UniProt Q27743); assay: PfLDH activity inhibition – cell lysate, 3D7 strain, counter-screen for P. falciparum growth inhibition project (AID 2304);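 further: 0% = vehicle and 100% = reference inhibitor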; details: P. falciparum 3D7 crude extract, LDH APAD/NBT absorbance; at 2 µM; hits give high values
[4] = inhibition of 3D7 malaria parasite growth – strain 3D7 (AID 2306);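 further: 0% = DMSO wells and 100% = chloroquine plus artemisinin control wells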; details: P. falciparum 3D7 erythrocytic growth, LDH absorbance, 72 h; at 2 µM; hits give high values
[5] = target: Calcium-dependent protein kinase 1 (Plasmodium falciparum (isolate 3D7)) (UniProt P62344); assay: PfCDPK1 kinase inhibitors, biochemical, TCAMS library (AID 1159585; cut-off not given, nearly all actives have IC50 up to about 0.98 µM;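 further: inhibitors leave more ATP so luminescence rises with inhibition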); details: recombinant PfCDPK1, Kinase-Glo ATP depletion luminescence
[6] = target: Plasmodium falciparum protein kinase 6 (PK6, PF3D7_1337100) (UniProt Q8IDW1); assay: PfPK6 kinase inhibitors, biochemical, TCAMS library (AID 1159586); details: recombinant PfPK6, Kinase-Glo ATP depletion luminescence
[7] = target: Protein kinase 7 (PK7), Plasmodium falciparum 3D7 (PF3D7_0213400) (UniProt Q7YTF7); assay: inhibition of Plasmodium PK7 catalytic activity – biochemical, TCAMS antimalarial set, Kinase-Glo luminescence (AID 1159587); details: recombinant PfPK7, Kinase-Glo ATP depletion luminescence
[8] = target: Calcium-dependent protein kinase 4 (Plasmodium falciparum (isolate 3D7)) (UniProt Q8IBS5); assay: PfCDPK4 kinase inhibitors, biochemical, TCAMS library (AID 1159588; cut-off not given, nearly all actives have IC50 up to about 0.91 µM); details: recombinant PfCDPK4, Kinase-Glo ATP depletion luminescence
Chain of Calcium-dependent protein kinase 4 (Plasmodium falciparum (isolate 3D7)) (Q8IBS5 whole entry, looked up): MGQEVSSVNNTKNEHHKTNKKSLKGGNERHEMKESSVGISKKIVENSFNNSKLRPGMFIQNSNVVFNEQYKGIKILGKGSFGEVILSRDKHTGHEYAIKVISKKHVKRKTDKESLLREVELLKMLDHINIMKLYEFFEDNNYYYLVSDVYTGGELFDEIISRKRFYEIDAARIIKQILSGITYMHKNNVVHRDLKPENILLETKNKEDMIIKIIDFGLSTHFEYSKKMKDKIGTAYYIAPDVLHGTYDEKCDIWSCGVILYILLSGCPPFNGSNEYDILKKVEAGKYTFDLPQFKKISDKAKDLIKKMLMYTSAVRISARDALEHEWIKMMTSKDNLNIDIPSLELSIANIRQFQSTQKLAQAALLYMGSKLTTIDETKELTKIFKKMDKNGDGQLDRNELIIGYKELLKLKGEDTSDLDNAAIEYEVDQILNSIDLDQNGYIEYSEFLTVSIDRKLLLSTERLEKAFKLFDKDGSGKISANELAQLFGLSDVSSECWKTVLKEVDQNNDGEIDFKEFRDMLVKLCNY

Chain of Plasmodium falciparum protein kinase 6 (PK6, PF3D7_1337100) (Q8IDW1 1-305): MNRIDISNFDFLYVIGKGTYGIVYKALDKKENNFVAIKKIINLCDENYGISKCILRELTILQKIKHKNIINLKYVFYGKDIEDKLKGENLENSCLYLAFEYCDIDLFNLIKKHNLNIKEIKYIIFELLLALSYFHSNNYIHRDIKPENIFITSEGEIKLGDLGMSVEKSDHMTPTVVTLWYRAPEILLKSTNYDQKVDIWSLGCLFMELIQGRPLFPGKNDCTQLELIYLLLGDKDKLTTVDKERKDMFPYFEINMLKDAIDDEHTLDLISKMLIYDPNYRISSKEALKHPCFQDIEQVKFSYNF
Chain of Protein kinase 7 (PK7), Plasmodium falciparum 3D7 (PF3D7_0213400) (Q7YTF7 1-343): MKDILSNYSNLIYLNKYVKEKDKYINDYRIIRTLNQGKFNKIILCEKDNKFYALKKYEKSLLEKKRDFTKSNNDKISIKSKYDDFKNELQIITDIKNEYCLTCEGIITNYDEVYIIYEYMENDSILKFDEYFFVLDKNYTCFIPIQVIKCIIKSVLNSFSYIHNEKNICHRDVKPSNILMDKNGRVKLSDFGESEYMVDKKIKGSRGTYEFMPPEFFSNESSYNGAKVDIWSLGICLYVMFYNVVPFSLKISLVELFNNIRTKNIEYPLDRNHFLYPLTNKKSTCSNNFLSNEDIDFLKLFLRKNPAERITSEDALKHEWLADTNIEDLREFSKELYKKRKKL
Chain of L-lactate dehydrogenase (Plasmodium falciparum (isolate CDC / Honduras)) (Q27743 whole entry, looked up): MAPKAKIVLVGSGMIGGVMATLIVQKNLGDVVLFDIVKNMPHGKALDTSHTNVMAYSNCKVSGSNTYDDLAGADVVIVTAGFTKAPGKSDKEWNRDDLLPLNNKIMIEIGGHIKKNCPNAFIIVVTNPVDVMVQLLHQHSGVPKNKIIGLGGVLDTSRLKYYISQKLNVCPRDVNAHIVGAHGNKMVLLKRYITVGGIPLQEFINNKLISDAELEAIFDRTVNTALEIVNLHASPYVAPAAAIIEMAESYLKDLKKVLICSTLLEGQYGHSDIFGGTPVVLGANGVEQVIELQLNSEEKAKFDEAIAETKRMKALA
Chain of Calcium-dependent protein kinase 1 (Plasmodium falciparum (isolate 3D7)) (P62344 whole entry, looked up): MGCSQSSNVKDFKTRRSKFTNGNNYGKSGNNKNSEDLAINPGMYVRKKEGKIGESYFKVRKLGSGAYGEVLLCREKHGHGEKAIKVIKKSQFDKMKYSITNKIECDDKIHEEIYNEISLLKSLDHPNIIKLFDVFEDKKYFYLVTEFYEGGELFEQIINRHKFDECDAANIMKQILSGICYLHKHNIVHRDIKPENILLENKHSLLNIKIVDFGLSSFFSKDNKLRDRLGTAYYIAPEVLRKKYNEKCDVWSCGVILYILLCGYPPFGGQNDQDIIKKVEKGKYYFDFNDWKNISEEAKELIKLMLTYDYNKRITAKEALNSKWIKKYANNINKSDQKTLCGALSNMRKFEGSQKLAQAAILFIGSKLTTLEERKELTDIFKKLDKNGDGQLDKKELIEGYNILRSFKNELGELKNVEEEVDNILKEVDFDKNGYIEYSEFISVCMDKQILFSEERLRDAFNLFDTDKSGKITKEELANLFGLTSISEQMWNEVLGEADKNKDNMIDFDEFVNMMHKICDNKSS

In the case of `C[C@H](NC(=O)c1c(CN2CCC(N3CCCCC3=O)CC2)c(-c2cccs2)nc2ccccc12)C1CCCCC1`, the growth inhibition [1] is reported as 73% (active), the inhibition [2] is reported as 8% and the inhibition [3] is reported as 2%. The growth inhibition [4] was 91% (active), the outcome [5] was “inactive” and the outcome [6] was “inactive”. The outcome [7] was “inactive” and the outcome [8] was “inactive”.

In the case of `Fc1ccc2nc(-c3ccc(-c4ccc(CNCC5CCCO5)cc4)s3)[nH]c2c1` (stereo not drawn), the growth inhibition [1] is reported as 99% (active), the inhibition [2] is reported as 30% and the inhibition [3] is reported as -2%. The growth inhibition [4] was 100% (active), the outcome [5] was “inactive” and the outcome [6] was “inactive”. The outcome [7] was “inactive” and the outcome [8] was “inactive”.

For `Cc1cccc(CNc2nc(C)cc(NCCC(=O)NCCOc3ccccc3)n2)c1`, the growth inhibition [1] was 14%, the inhibition [2] was 18% and the inhibition [3] was 0%. For the same compound, the growth inhibition [4] was 98% (active), the outcome [5] was “inactive” and the outcome [6] was “inactive”. The outcome [7] was “inactive” and the outcome [8] was “inactive”.

With `CN1CCCC(CN2CCN(Cc3cccc(-c4ccc(-c5nc6ccccc6[nH]5)cc4)c3)CC2)C1` (stereo not drawn) the growth inhibition [1] was 101% (active), the inhibition [2] was 73% (active) and the inhibition [3] was -2%. For the same compound, the growth inhibition [4] was 100% (active), the outcome [5] was “inactive” and the outcome [6] was “inactive”. The outcome [7] was “inactive” and the outcome [8] was “inactive”.

With `O=C(Nc1ccccc1Br)N[C@@H]1CCN(c2ccnc3ccccc23)C1` the growth inhibition [1] was 90% (active), the inhibition [2] was 25% and the inhibition [3] was 2%. For the same compound, the growth inhibition [4] was 91% (active), the outcome [5] was “inactive” and the outcome [6] was “inactive”. For the same compound, the outcome [7] was “inactive” and the outcome [8] was “inactive”.

In the case of `CCOc1ccc(-c2nonc2NC(=O)c2ccc(OC)cc2)cc1OCC`, the growth inhibition [1] is reported as 77% (active), the inhibition [2] is reported as -1% and the inhibition [3] is reported as -1%. The growth inhibition [4] was 98% (active), the outcome [5] was “inactive” and the outcome [6] was “inactive”. The outcome [7] was “inactive” and the outcome [8] was “inactive”.

For `Oc1ccc2[nH]c(-c3cccc(F)c3)nc2c1CN1CCCC1`, the growth inhibition [1] was 47%, the inhibition [2] was 0% and the inhibition [3] was 5%. For the same compound, the growth inhibition [4] was 100% (active), the outcome [5] was “inactive” and the outcome [6] was “inactive”. For the same compound, the outcome [7] was “inactive” and the outcome [8] was “inactive”.

With `O=C(Nc1ccc(Cl)cc1)Nc1ccc(Cn2ncc(N3CCCNCC3)c(Cl)c2=O)cc1` the growth inhibition [1] was 11%, the inhibition [2] was 49% and the inhibition [3] was 1%. For the same compound, the growth inhibition [4] was 85% (active), the outcome [5] was “inactive” and the outcome [6] was “inactive”. For the same compound, the outcome [7] was “inactive” and the outcome [8] was “inactive”.

Work on `COc1ccc(/C=C/C(=O)NCCCCCN2CCC(c3c[nH]c4ccccc34)CC2)cc1O` yielded a growth inhibition [1] of 1%, an inhibition [2] of 9% and an inhibition [3] of -5%. The growth inhibition [4] was 91% (active), the outcome [5] was “inactive” and the outcome [6] was “inactive”. The outcome [7] was “inactive” and the outcome [8] was “inactive”.

`COc1cc2c(cc1OCCN1CCC(N)CC1)N(C(=O)/C=C/c1ccccc1Cl)CC2` showed a growth inhibition [1] of 18%, an inhibition [2] of 19% and an inhibition [3] of -7%. For the same compound, the growth inhibition [4] was 91% (active), the outcome [5] was “inactive” and the outcome [6] was “inactive”. For the same compound, the outcome [7] was “inactive” and the outcome [8] was “inactive”.

With `Cc1cccc2[nH]c(-c3cccc(-c4cccc(NC(=O)c5ccncc5)c4)c3)nc12` the growth inhibition [1] was 78% (active), the inhibition [2] was 22% and the inhibition [3] was -3%. For the same compound, the growth inhibition [4] was 100% (active), the outcome [5] was “inactive” and the outcome [6] was “inactive”. For the same compound, the outcome [7] was “inactive” and the outcome [8] was “inactive”.

With `O=C(Nc1ccc(Cl)cc1)c1ccc(CN2CCCN(Cc3ccc(F)cc3)CC2)cc1` the growth inhibition [1] was 8%, the inhibition [2] was 48% and the inhibition [3] was 6%. For the same compound, the growth inhibition [4] was 91% (active), the outcome [5] was “inactive” and the outcome [6] was “inactive”. The outcome [7] was “inactive” and the outcome [8] was “inactive”.

For `Cc1[nH]c(C)c(-c2ccc(Br)cc2)c(=O)c1Cl`, the growth inhibition [1] was 77% (active), the inhibition [2] was 22% and the inhibition [3] was -2%. For the same compound, the growth inhibition [4] was 94% (active), the outcome [5] was “inactive” and the outcome [6] was “inactive”. For the same compound, the outcome [7] was “inactive” and the outcome [8] was “inactive”.

With `Cc1c(CNCCCNc2cc(=O)c3ccccc3[nH]2)sc(C(F)=C(F)F)c1Br` the growth inhibition [1] was 18%, the inhibition [2] was 7% and the inhibition [3] was -2%. For the same compound, the growth inhibition [4] was 94% (active), the outcome [5] was “inactive” and the outcome [6] was “inactive”. For the same compound, the outcome [7] was “inactive” and the outcome [8] was “inactive”.

In the case of `Cc1cccc2[nH]c(-c3cccc(-c4cccc(NC(=O)CC5NC(=O)c6ccccc65)c4)c3)nc12` (stereo not drawn), the growth inhibition [1] is reported as 49%, the inhibition [2] is reported as 8% and the inhibition [3] is reported as -1%. The growth inhibition [4] was 92% (active), the outcome [5] was “inactive” and the outcome [6] was “inactive”. For the same compound, the outcome [7] was “inactive” and the outcome [8] was “inactive”.

For `CC(C)C[C@H]1c2[nH]c3ccc(Cl)cc3c2CCN1C(=O)CCc1ccccc1`, the growth inhibition [1] was 81% (active), the inhibition [2] was -2% and the inhibition [3] was 6%. For the same compound, the growth inhibition [4] was 95% (active), the outcome [5] was “inactive” and the outcome [6] was “inactive”. The outcome [7] was “inactive” and the outcome [8] was “inactive”.

`Fc1cccc(Nc2nc(NCc3ccc(Cl)c(Cl)c3)nc(Nc3cccc(F)c3)n2)c1` showed a growth inhibition [1] of 7%, an inhibition [2] of -5% and an inhibition [3] of 3%. For the same compound, the growth inhibition [4] was 99% (active), the outcome [5] was “inactive” and the outcome [6] was “inactive”. For the same compound, the outcome [7] was “inactive” and the outcome [8] was “inactive”.

With `O=C(Nc1ccc(Cl)cc1)Nc1ccc(-c2ccc(-c3nc4ccccc4[nH]3)cc2)cc1` the growth inhibition [1] was 99% (active), the inhibition [2] was 47% and the inhibition [3] was 0%. The growth inhibition [4] was 101% (active), the outcome [5] was “inactive” and the outcome [6] was “inactive”. The outcome [7] was “inactive” and the outcome [8] was “inactive”.

Compound `COc1ccc2ncc(F)c(CCN3CC[C@@H](CNCc4ccc5c(c4C)OCCO5)C3)c2n1` has a growth inhibition [1] of 11%, an inhibition [2] of 17% and an inhibition [3] of 1%. The growth inhibition [4] was 94% (active), the outcome [5] was “inactive” and the outcome [6] was “inactive”. For the same compound, the outcome [7] was “inactive” and the outcome [8] was “inactive”.

In the case of `COc1cccc(CN2CCC(N3CCc4cc(NC(=O)c5cc(C)on5)ccc43)C2)c1OC` (stereo not drawn), the growth inhibition [1] is reported as 92% (active), the inhibition [2] is reported as 9% and the inhibition [3] is reported as 4%. For the same compound, the growth inhibition [4] was 93% (active), the outcome [5] was “inactive” and the outcome [6] was “inactive”. The outcome [7] was “inactive” and the outcome [8] was “inactive”.

In the case of `COc1cc2sc(=NC(=O)c3cccc([N+](=O)[O-])c3)n(C)c2cc1OC`, the growth inhibition [1] is reported as 79% (active), the inhibition [2] is reported as 5% and the inhibition [3] is reported as -3%. The growth inhibition [4] was 92% (active), the outcome [5] was “inactive” and the outcome [6] was “inactive”. For the same compound, the outcome [7] was “inactive” and the outcome [8] was “inactive”.
